TEAD-YAP inh – TEAD-YAP interaction inhibition; HEK-TIYL cells, TEAD-Gal4/YAP UAS-luciferase luminescence; inhibition, % at 9.12 µM; actives 1.4% (n = 640,000); AID 1259422; in the data active = inhibition above about 32%;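 note: 0% = median of test compound wells and 100% = reference inhibitor wells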
GPR151 ag – activators of human GPR151. AID 1508602. actives 1% (n = 650,000). PathHunter beta-arrestin GPR151 cells, luminescence. activation, % at 11.2 µM. Q8TDV0; in the data active = activation above about 4.9%;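 note: 0% = median of compound wells and 100% = cells with positive control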
MITF primary – inhibitors of human MITF. O75030. AlphaScreen MITF homodimerization, bead proximity signal. inhibition, % at 2.6 µM. actives 0.91% (n = 650,000). AID 1259374; in the data active = inhibition above about 50%;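 note: 0% = vehicle wells with protein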
FBW7 act – human FBW7 E3 ligase activation, primary screen. AID 1259310. AlphaScreen FBW7–phospho-cyclin E peptide binding, activator screen. normalized activity (activation), % at 26.1 µM. actives 0.13% (n = 650,000). Q969H0; in the data active = normalized activity above about 1.9%;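 note: purified mutant Fbw7 with reduced substrate affinity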
GPR151 conf act – human GPR151 activation, confirmation screen; AID 1508609; activation, % at 11.2 µM; 6,700 tested, under 10 active; shares compounds with GPR151 ag; GPR151 PathHunter beta-arrestin cells, luminescence, 90 min; % of EA-reagent control over plate median;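 active = mean percent activation across replicates above the confirmation screen cutoff of 4.91%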
GPR119 ag – GPR119 activation, counter-screen for GPR151 activators | activation, % at 11.2 µM | actives 0.3% (n = 6,700) | shares compounds with GPR151 ag | GPR119 PathHunter beta-arrestin cells, luminescence, 90 min; 0 = compound-well median, 100 = enzyme-acceptor control;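 active = mean percent activation in the counterscreen above 29.09%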;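 note: counterscreen on off-target GPR119 to flag nonselective hits from the GPR151 activator screen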
Target sequence (Q8TDV5 whole entry, looked up): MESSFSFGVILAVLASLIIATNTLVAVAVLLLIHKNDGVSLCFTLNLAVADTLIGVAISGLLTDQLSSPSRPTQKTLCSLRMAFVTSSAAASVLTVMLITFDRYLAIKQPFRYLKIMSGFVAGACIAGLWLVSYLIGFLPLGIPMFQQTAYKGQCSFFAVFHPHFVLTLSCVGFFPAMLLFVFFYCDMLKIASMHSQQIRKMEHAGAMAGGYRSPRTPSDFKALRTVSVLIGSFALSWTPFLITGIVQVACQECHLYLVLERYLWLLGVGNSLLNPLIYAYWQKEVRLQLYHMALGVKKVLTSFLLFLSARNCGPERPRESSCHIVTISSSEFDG
An asterisk follows results filed as active; . = no result shown. Rows were chosen to be rich in hits. Some 3.4% of all compounds tested hit in one or more screens of this group.

SMILES | TEAD-YAP inh | GPR151 ag | MITF primary | FBW7 act | GPR151 conf act | GPR119 ag
COc1ccc(/C=N\NC(=O)c2ccc([N+](=O)[O-])cc2)cc1Cl | 9 | 6.5* | 18 | 0 | 1 | 2
O=C(CCN1C(=O)C2CCCCC2C1=O)NNc1c(F)c(F)cc(F)c1F (centres undefined) | 6 | 5.4* | -10 | 0 | 0 | 1
COc1cccc(-n2c(SCC(=O)Nc3ccccc3OC)nnc2-c2cccnc2)c1 | -4 | 0 | -7 | 0 | . | .
CCN(CC)CCCn1c(-c2ccc(Cl)cc2)cn2c3ccccc3nc12 | 2 | 0 | -3 | 1 | . | .
Cc1nn2cnc3sc4c(c3c2nc1=O)CCC(C(C)(C)C)C4 (centres undefined) | -8 | 7.0* | -1 | 0 | 0 | -4
COc1cccc(C(c2sc3nc(C)nn3c2O)N2CCC(O)CC2)c1 (centres undefined) | 3 | 0 | 6 | 0 | . | .
O=C(CS(=O)(=O)c1ccccc1)NCc1ccc2c(c1)OCO2 | -3 | 5.1* | 8 | 0 | 1 | 14
Cc1ccc(SCC(=O)Nc2ccc(S(=O)(=O)N3CCCCC3)cc2)cc1 | 4 | 0 | 5 | 0 | . | .
COc1ccc(-c2noc(N(C)CC(=O)N3CCN(c4ccccc4OC)CC3)n2)cc1 | -6 | 6.5* | 2 | 0 | 0 | -21
CC(C)C[C@H]1NC(=O)[C@H]2CN(Cc3ccc4ncccc4c3)CCN2C1=O | 4 | -1 | 11 | 0 | . | .
CC(=O)Nc1ccc(OCCn2c(C)c(C=C3C(=O)NC(=O)NC3=O)c3ccccc32)cc1 | -8 | 6.4* | 6 | 0 | -1 | -5
CC(=O)Nc1ccccc1OC(F)F | -3 | 7.1* | 7 | 0 | 1 | 13
CCC(=O)c1ccc(N2CCN(C(=O)c3ccc(F)c(F)c3)CC2)c(F)c1 | -2 | 2 | -8 | 0 | . | .
Cn1c(-c2cccc([N+](=O)[O-])c2)n[nH]c1=S | 3 | 0 | 1 | 0 | . | .
CCCCCCN1C(=O)C(=O)/C(=C(\O)c2ccc(OC)cc2)C1c1ccccc1F (centres undefined) | 4 | 0 | 12 | 0 | . | .
O=S(=O)(NCCCN1CCN(c2ccccc2F)CC1)c1cccc2nsnc12 | -2 | -1 | 18 | 0 | . | .
CCOc1ccc(CN2CCC(C(=O)N3CCCC3)CC2)cc1 | 1 | 1 | 40 | 0 | . | .
COC(=O)c1ccccc1NC(=O)c1ccc(OC(C)C)cc1 | -23 | 4 | -6 | 0 | . | .
Cc1ccc(NC(=O)NC23CC4CC(CC(C4)C2)C3)cc1 | -22 | 5.6* | -7 | 0 | 1 | 3
CN(C)CC(C)(C)CN(CCC#N)S(=O)(=O)c1cccc2nsnc12 | -1 | 5.0* | 14 | 0 | 0 | 0
NC(=O)/C(=N/O)c1nc(-c2ccc(Br)cc2)cs1 | 9 | 0 | -4 | 0 | . | .
C/C(=N\NC(=O)c1cc2c(s1)CCCC2)c1ccccc1O | -14 | 0 | -11 | 0 | . | .
CCOC(=O)c1[nH]c(=O)[nH]c1CSc1nc2ccccc2[nH]1 | -1 | 11* | -15 | 0 | 1 | 6
c1ccc(-c2nc(-c3cccnc3)cc(N3CCN(c4ccccn4)CC3)n2)cc1 | 2 | 1 | 11 | 0 | . | .
Cc1c(C(=O)Nc2ccc3c(c2)OCO3)sc2ncn(CC(=O)N3CC(C)CC(C)C3)c(=O)c12 (centres undefined) | 6 | 5.0* | 13 | 0 | 0 | 1
SMILES | TEAD-YAP inh | GPR151 ag | MITF primary | FBW7 act | GPR151 conf act | GPR119 ag
Cc1ccc(NC(=O)c2cnc(N3CCN(c4ccccn4)CC3)c3ccccc23)cc1F | 12 | 10* | 2 | 0 | -1 | -14
CC1Cc2ccccc2N1C(=O)c1ccc2c(c1)OCO2 (centres undefined) | 7 | 0 | 2 | 0 | . | .
COc1ccc(-c2cc(C(=O)NN)c3cc(Br)ccc3n2)cc1 | 1 | 5.0* | 12 | 0 | -1 | -7
O=[N+]([O-])c1ccccc1S(=O)(=O)c1ccccc1[N+](=O)[O-] | 10 | 5.5* | 16 | 1 | 0 | -1
CC1C2CCCN2CCN1Cc1cccc([N+](=O)[O-])c1 (centres undefined) | -8 | 9.7* | 5 | 1 | -1 | -9
CCCCCCNc1ccc([N+](=O)[O-])cc1[N+](=O)[O-] | 4 | -1 | 13 | 0 | . | .
Cc1ccc(NC(=O)c2cccc(I)c2)cc1[N+](=O)[O-] | -24 | 4.9* | -15 | 0 | 1 | -7
COc1ccc(C(=O)Nc2cccc(-c3nc4ncccc4o3)c2C)cc1OC | 9 | 5.5* | -1 | 0 | 1 | 3
COC(=O)C(C)NC(=O)C(Cc1ccccc1)NC(C)=O (centres undefined) | -3 | 0 | 9 | 0 | . | .
COCCO[C@H]1[C@H](NC(=O)C(C)C)c2ccccc2C12CCN(C(=O)CCC(C)C)CC2 | 4 | 5.2* | 21 | 0 | 0 | 8
CCN1CCSc2ccc(C(=O)NCc3ccc(C)cc3)cc21 | -6 | 6.4* | -7 | 0 | -2 | -20
COc1ccc(O)c(/C=N/N=C2/C(=O)Nc3ccccc32)c1 | 9 | 6.6* | 15 | 0 | 0 | -5
CC(=O)Nc1cccc(-c2csc(Nc3ccc(C)cc3)n2)c1 | -71 | 10* | -6 | 0 | 0 | 11
O=S(=O)(O)c1cc(O)c2cc(Nc3ccccc3)ccc2c1 | 12 | 1 | 44 | 0 | . | .
Cc1nc(N)nc2c1C(=O)CC(c1ccccc1)C2 (centres undefined) | -15 | -4 | 8 | 0 | . | .
COCCCN1C(=O)C(O)=C(C(=O)c2ccco2)C1c1ccc(C(C)(C)C)cc1 (centres undefined) | 17 | 0 | 19 | 1 | . | .
CCOCCCNC(=O)C(NC(=O)C1CCC(=O)N1)c1ccccc1 (centres undefined) | -2 | 5.6* | -12 | 0 | 0 | 16
Cc1ccc(-c2nnc(SCC(=O)Nc3ccccc3N3CCOCC3)o2)cc1 | -6 | 5.1* | 12 | 0 | 0 | 2
CCOC(=O)N1CCN(Cc2ccc(OC)c(Br)c2)CC1 | -5 | -1 | 2 | 0 | . | .
Cc1cc(S(=O)(=O)N2CCC(C(=O)Nc3ccc(C(=O)O)cc3)CC2)ccc1Cl | -14 | 2 | -7 | 0 | . | .
Cc1cc2c(cc1S(=O)(=O)NC1CCCC(C)C1C)OCC(=O)N2 (centres undefined) | -9 | 0 | -11 | 0 | . | .
CCc1nn(CC(=O)N2CCC(N3CCCCC3)CC2)c(=O)c2cc3sccc3n12 | 0 | 0 | 9 | 0 | . | .
COc1ccc2c(c1)-c1c(sn(-c3cccc(Cl)c3)c1=S)C(C)(C)N2C(=O)c1ccc(F)cc1 | 5 | 0 | 8 | 0 | . | .
COc1ccc(-c2ccc(NCCCN(C)C)nc2)cc1 | 4 | 0 | -12 | 0 | . | .
COCCNC(=O)c1cc(C)nn1-c1ccccc1 | 5 | 2 | 1 | 0 | . | .
O=C1CCCN1CCn1cnc2c(NCCO)nc(Nc3ccc(N4CCOCC4)cc3)nc21 | -4 | 5.6* | 11 | 0 | 0 | 0
CC(C)(C)NC(=O)Cn1cc(S(=O)(=O)Cc2ccccc2)c2ccccc21 | -11 | 8.3* | 1 | 0 | 0 | -3

Source: PubChem
